Assay results taken from the supplement of paper PMC6555819.

What follows are sequences tested on RARg:RXRa (NR concentration 270 nM, RXRa partner concentration 90 nM) (assay: PBM binding z-score (relative to random genomic background probes); higher = stronger binding; sequences stand for … in GC…GCGATTGACAGCGTAGAATGAAGG).
Method in brief: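 Regression normalization was applied to scanned fluorescence from custom Agilent 4×180K protein-binding microarrays. Before scanning, arrays were incubated 1 h with ligand-free nuclear receptor dimers, and binding was detected with antibodies against each partner (one per run). Binding z-scores use the random background probes as reference.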

Point of comparison: GGAACGAGGGCAAGTTGATACCAGAGTTTGATGG, PBM binding z-score 1.53. Against it:
- GGAAAGAGGGCATTCGAGTTGATAGCATGGCGAT — higher, 1.81
- CCTACTGGGCCAAGAAAGGTCATTGATTCAGTGA — higher, 3.99
- GCAGACAGTTGAAACGCAGGTAACTCAGGGTGGC — lower, 0.0568
- CCGACTGGGGCAAAGCTTACCATACTCAGTACGA — lower, 0.0271
- TAGCCTAGGTCAGATCGGGCCAATATACGCTATA — higher, 2.9
- CGTCCGAGGTCAGCAGGTCAGTGAAAGCGACGTG — higher, 6.81
- ATCTCTAGGTAAAAGCTCAGTGAATCCCGAGGAT — lower, -0.0468
- AGAATGAGGTTATTAAGTTCAGGGAATTGCGGTC — higher, 2.35
- GCTAGTTGGTTAGTAAAAGGTCACACACCGGTCG — higher, 4.87
- AATACAGTGTCACTAGGCCAGAGTAGGTACGAAT — lower, 0.553
- GGAACGAGGGCAAGTTGCTAGCAGAGTTTGATGG — lower, 1.23
- ATACCAAGGTGATCGTGAGGTCGTGGATACTAAC — higher, 2.71
- TGTCAAAGTTCAAATGTAACGTAAGTATCCACAC — higher, 5.53
- CCTACTGGGCCAAGGTCATTGTTCAGTCAAAGCA — higher, 3.46
- TCGAGTAGGTTAGTCGGGGCATTTAGCCAACATA — lower, 0.175
- CCGAGTAGGTTATGGGGCTTTCAGGCAACGGTGA — lower, 0.0177
- AGAACGAGGGCACGCTGAGTTGATAGGAGAGTAG — higher, 1.93
- CCGACTGGGGCAAAGGTTACCATTCTCAGTACGA — higher, 3.4
- CCTTACGGGTCACTGACAGATTATAGCATTTGGA — higher, 4.96
- CGTCCAAGGTGAAAGGTCAGTGAAGAGATGACGG — higher, 6.03
- ACAGAAAGGTGAGTGAAGGTAACTCAGCTGGACG — higher, 1.58
- TGTCAAAGTTCAAAGGTAACGGAAGTATCCACAC — higher, 6.56
- ACCGAAAGGTCGAGGTGAGTATAGAGAAAGGGAA — higher, 4.28
- ATCTCTCGGTAAGACTCAGTTCAGTGAAGAACGC — lower, 0.265
- CCTTACGGGTCAAGATTATAGCACGGGTGGTACG — higher, 4.4
- ATCTCTAGGTAACCAAGTTAAGTGAATGCCGAAC — lower, 0.245
- GATACAGGCTCAAGGCCAGAGTACGCGTATTGAT — lower, -0.284
- GCAAGCAGGCCATTTGGGTCACTCAATGACGGGC — lower, 0.948
- AGAATGAGGTTATACGTCGATCAGGGAAGAAAGT — higher, 1.73
- TATACAGGTTCAAAGGCCAGAGTACGAATGTCGA — higher, 2.45
- ACTAGCAGGCGAAGTTTGGGTCACTCAAACAAAG — lower, 0.795
- ATTTCTAGGTAAGACTCAGTTCAGTGAAGAACGC — lower, 0.801
- GCTATTGGTTGAAAGGGCAACCGAATGATTCTCG — lower, 1.33
- CGAACTAGGTCATCCTGGACAGTGAATACATTGA — higher, 3.82
- ATATCTAGGTTAAGGGTCATTCAGGTTGGTTCGC — higher, 4.82
- ATATGTTGGTTAAGGGTCATTCAGGTTGGTTCGC — higher, 4.07
- CAAACTAGGTCAACGGTCAAAGTCGAGCCAACCA — higher, 4.94
- TCTGATAGGTCAACGATGGTCAGCTAATCTGCTA — higher, 5.15
- AGTATGAGGTTATACGTAGATCAGGGAAGAAAGT — higher, 1.81
